The source of these data is PubChem BioAssay (Tox21).

Several values for one entry are separate records, joined by “and”; a condition that tells them apart may be missing. Identical values can stand only once. Inconclusive results are not listed. Where a structure was tested more than once in an assay, its records may differ in their call. Activity calls are given as the source filed them. Unless noted, the call rests on the fitted dose curve.

Assay [1] can be described thus: Nuclear factor erythroid 2-related factor 2/antioxidant responsive element (Nrf2/ARE) small molecule agonists: luciferase reporter gene qHTS assay in human keratinocytes (AID 1919969; further: nearly all actives have a fitted effect of over 35% in size; further: potency means the concentration at half of the fitted maximal effect). (Reporter assays use an easily measured gene product as a stand-in for the process of interest.)
The target of assay [2] is Gonadotropin-releasing hormone receptor (Homo sapiens) (UniProt P30968). As to the kind of experiment: Human gonadotropin-releasing hormone receptor (GnRHR) small molecule agonists, calcium flux assay in GnRHR-HEK293 cells (AID 1920063). Further: nearly all actives have a fitted effect of over 35% in size. An outline of the steps:
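We seeded human GnRHR-expressing HEK293 cells for 18 hours, loaded them with calcium dye for an hour at 37 C, added test compounds, and recorded fluorescence intensity kinetically for three minutes.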
In general terms: Calcium flux is commonly read through the fluorescence of an indicator in the cells.

In assay [3] the target is KiSS-1 receptor (Homo sapiens) (UniProt Q969F8). As to the kind of experiment: Human kisspeptin (KISS1R) small molecule agonists, calcium flux assay in KISS1R-HEK293 cells (AID 1920064; active means well fitted activation curve with a large enough effect in the repeat runs). An outline of the steps: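 Kinetic calcium assay, 1 s sampling over 3 min at Ex/Em 480/540, in HEK293 cells engineered with human KISS1R; compounds delivered in DMSO after 1 h dye loading.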
Sequence of KiSS-1 receptor (Homo sapiens) (Q969F8 whole entry, looked up): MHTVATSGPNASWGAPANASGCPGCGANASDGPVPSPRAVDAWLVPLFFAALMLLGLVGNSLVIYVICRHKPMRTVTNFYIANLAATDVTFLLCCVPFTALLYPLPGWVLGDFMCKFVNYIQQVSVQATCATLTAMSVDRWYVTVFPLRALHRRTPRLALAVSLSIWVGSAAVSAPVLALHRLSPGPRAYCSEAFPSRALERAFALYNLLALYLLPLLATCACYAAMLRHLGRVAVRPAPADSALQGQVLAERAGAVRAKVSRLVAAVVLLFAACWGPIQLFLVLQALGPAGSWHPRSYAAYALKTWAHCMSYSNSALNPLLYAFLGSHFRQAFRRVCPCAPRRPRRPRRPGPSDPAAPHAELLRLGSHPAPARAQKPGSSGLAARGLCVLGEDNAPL

The nature of assay [4]: G protein-coupled receptor (GPCR) small molecule agonists, calcium flux assay: HEK293 wild type cell line counter screen (AID 1920065). The procedure, abridged: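 Calcium-sensitive dye, loaded 1 h at 37 C into cells cultured 18 h, reports compound-evoked calcium release as fluorescence (Ex/Em 480/540), measured over 3 min. Agonist mode; 15-point titrations, triplicate.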

The nature of assay [5]: p53 small molecule agonists, cell-based qHTS assay with human liver microsomes (AID 1963577). An outline of the steps: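 Compounds act here after metabolic activation: human liver microsomes and NADPH, both at 0.5 mg/mL final, were co-added to p53RE-bla cells. Incubation ran 16 h at 37 C, followed by LiveBLAzer detection.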
A short description of assay [6]: p53 small molecule agonists, cell-based qHTS assay with rat liver microsomes (AID 1963578). An outline of the steps: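 Read-out is beta-lactamase reporter fluorescence (LiveBLAzer, 2 h, room temperature, dark) in p53RE-bla cells treated 16 h at 37 C with compound, rat liver microsomes and NADPH, both 0.5 mg/mL final.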
(In general: qHTS replaces the single test concentration by a dilution series.)

Assay [7] is described as follows: p53 small molecule agonists, cell-based qHTS assay with rat liver microsomes: qHTS cell viability counter screen (AID 1963580). Further: nearly all actives have a fitted effect of over 45% in size. An outline of the steps: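 Viability is assessed in parallel with the p53 reporter read: HCT-116 p53RE-bla cells receive compounds plus rat microsomes and NADPH (0.5 mg/mL final apiece), incubate 16 h at 37 C, and then CellTiter-Glo luminescence is recorded.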

The nature of assay [8]: p53 small molecule agonists, cell-based qHTS assay: qHTS cell viability counter screen (AID 1963581). Further: nearly all actives have a fitted effect of over 45% in size. An outline of the steps:
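Following 5 h attachment, HCT-116 p53RE-bla cells took up compound for 16 h at 37 C; the reporter was read with B/G FRET substrate (2 h RT), and viability then via CellTiter-Glo ATP luminescence.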

The nature of assay [9]: p53 small molecule agonists, cell-based qHTS assay (AID 1963582; active means well fitted activation curve with a large enough effect in the signal ratio in the repeat runs, not every such curve was filed as active; the % refers to the signal ratio). An outline of the steps:
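In this cell-based concentration-response screen, a p53 response element drives beta-lactamase; cells received DMSO-borne compounds after 5 h culture and were incubated a further 16 h before FRET substrate development.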

The target of assay [10] is 5-hydroxytryptamine receptor 2A (Homo sapiens) (UniProt P28223). The experiment in a line: 5-hydroxytryptamine receptor 2A (HTR2A) small molecule antagonists, cell-based qHTS assay (AID 1963586). Further: nearly all actives have a fitted effect of over 45% in size. An outline of the steps: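 Antagonist-mode intracellular calcium assay: DOI (4 nM) added after 5 min compound pre-incubation at room temperature to dye-loaded HTR2A-CHO cells. Fluorescence followed for 3 min, sampled every second.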
Sequence of 5-hydroxytryptamine receptor 2A (Homo sapiens) (P28223 whole entry, looked up): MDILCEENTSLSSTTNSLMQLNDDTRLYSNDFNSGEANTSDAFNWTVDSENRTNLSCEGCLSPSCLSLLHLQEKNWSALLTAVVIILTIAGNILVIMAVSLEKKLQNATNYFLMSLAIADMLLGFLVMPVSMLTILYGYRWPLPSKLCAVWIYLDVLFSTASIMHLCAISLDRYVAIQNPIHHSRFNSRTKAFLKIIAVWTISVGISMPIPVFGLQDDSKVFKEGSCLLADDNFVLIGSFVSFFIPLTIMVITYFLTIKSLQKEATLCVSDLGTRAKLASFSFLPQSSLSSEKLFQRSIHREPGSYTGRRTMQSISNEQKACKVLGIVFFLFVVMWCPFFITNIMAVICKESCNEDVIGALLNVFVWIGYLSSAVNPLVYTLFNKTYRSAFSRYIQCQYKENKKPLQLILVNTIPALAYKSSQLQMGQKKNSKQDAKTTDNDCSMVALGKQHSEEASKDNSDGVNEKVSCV

Assay [11] has the same target. The experiment in a line: 5-hydroxytryptamine receptor 2A (HTR2A) small molecule agonists, cell-based qHTS assay (AID 1963587). Further: nearly all actives have a fitted effect of over 30% in size. Further: potency means the concentration at half of the fitted maximal effect. The procedure, abridged: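 CHO cells stably expressing human HTR2A, plated 18 h, loaded with calcium dye 1 h at 37 C. Agonist mode: compounds added and intracellular calcium fluorescence recorded kinetically for 2 min at 1 sec intervals.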

Assay [12] deals with Muscarinic acetylcholine receptor M1 (Homo sapiens) (UniProt P11229). As to the kind of experiment: Cholinergic receptor muscarinic 1 (CHRM1) small molecule antagonists, cell-based qHTS assay (AID 1963588). Further: nearly all actives have a fitted effect of over 40% in size. An outline of the steps: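 CHRM1-CHO calcium-flux assay, antagonist mode. Cells were seeded 18 h, dye-loaded 1 h at 37 C and given compound for 5 min at RT, then acetylcholine was added at 50nM. FDSS fluorescence was read 3 min; 15 concentrations, three runs.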
Sequence of Muscarinic acetylcholine receptor M1 (Homo sapiens) (P11229 whole entry, looked up): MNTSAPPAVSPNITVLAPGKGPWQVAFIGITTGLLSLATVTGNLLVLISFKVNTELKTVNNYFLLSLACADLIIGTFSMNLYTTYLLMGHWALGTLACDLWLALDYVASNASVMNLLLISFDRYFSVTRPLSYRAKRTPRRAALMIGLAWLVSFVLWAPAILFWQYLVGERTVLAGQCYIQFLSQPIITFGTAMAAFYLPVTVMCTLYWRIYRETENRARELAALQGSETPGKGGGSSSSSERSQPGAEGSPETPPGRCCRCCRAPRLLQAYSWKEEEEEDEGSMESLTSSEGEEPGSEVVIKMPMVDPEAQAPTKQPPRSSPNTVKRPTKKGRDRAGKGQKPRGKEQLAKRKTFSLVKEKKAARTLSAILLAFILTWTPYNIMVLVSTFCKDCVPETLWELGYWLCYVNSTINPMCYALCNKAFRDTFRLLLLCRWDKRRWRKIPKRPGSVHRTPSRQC

Assay [13] shares this target. The experiment in a line: Cholinergic receptor muscarinic 1 (CHRM1) small molecule agonists, cell-based qHTS assay (AID 1963589). Further: nearly all actives have a fitted effect of over 35% in size. An outline of the steps: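 Measures agonist-induced intracellular calcium rise. Stable human CHRM1 CHO line, 1 h dye load at 37 C, compounds from DMSO, kinetic fluorescence read.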
The nature of assay [14]: cAMP Responsive Elements (CRE) small molecule agonists, cell-based qHTS assay (AID 1963590). An outline of the steps: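 A CRE-responsive beta-lactamase reporter in HEK 293T cells was used. Treatment ran 3 h at 37 C; detection used LiveBLAzer B/G FRET substrate for 2 h at room temperature.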
Assay [15] can be described thus: cAMP Responsive Elements (CRE) small molecule antagonists, cell-based qHTS assay (AID 1963591; active means well fitted inhibition curve with a large enough effect in the signal ratio in the repeat runs, not every such curve was filed as active; the % refers to the signal ratio). The procedure, abridged: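 HEK293T cells carrying a CRE-driven beta-lactamase reporter receive compound and NKH477 (0.25 uM final) for 3 h. Fluorescence from LiveBLAzer B/G FRET substrate is read after 2 h at room temperature.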
For assay [16], the target named is Beta-2 adrenergic receptor (Homo sapiens) (UniProt P07550). As to the kind of experiment: Adrenergic beta2 receptor (ADRB2) small molecule antagonists, cell-based qHTS assay (AID 1963592). Further: series mostly up to about 92 µM; nearly all actives have a fitted effect of over 50% in size. An outline of the steps: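 Cells (CHO, stable ADRB2 overexpression) incubated 18-20hr at 37C; compounds added from DMSO; agonist mix (1nM isoproterenol, 100uM IBMX, 25uM Ro-20-1724) added; 0.5hr RT; d2-cAMP and anti-cAMP-cryptate added; 1hr RT; 665/615 nm read.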
Sequence of Beta-2 adrenergic receptor (Homo sapiens) (P07550 whole entry, looked up): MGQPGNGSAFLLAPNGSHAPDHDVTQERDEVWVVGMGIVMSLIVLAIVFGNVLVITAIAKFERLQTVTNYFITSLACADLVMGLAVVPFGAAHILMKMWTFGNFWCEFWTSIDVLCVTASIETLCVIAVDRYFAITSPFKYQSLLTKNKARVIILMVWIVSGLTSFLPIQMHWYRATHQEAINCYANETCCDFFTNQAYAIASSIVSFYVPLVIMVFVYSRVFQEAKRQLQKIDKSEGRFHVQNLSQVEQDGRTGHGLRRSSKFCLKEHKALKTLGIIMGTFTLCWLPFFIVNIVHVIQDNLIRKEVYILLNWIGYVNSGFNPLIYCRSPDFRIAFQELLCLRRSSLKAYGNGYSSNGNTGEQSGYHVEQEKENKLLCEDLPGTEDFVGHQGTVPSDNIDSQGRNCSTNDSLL

The target of assay [17] is D(2) dopamine receptor (Homo sapiens) (UniProt P14416). As to the kind of experiment: Dopamine D2 receptor (DRD2) small molecule agonists, cell-based qHTS assay (AID 1963594). Further: nearly all actives have a fitted effect of over 35% in size. The procedure, abridged: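 HEK293 cells stably expressing human DRD2, pre-treated with PDE inhibitor Ro20-1724 (0.1 mM final) and compound 10 min at room temperature, then stimulated with NKH477 (200nM […]) for 30 min. cAMP read by HTRF (665/620 nm).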
Sequence of D(2) dopamine receptor (Homo sapiens) (P14416 whole entry, looked up): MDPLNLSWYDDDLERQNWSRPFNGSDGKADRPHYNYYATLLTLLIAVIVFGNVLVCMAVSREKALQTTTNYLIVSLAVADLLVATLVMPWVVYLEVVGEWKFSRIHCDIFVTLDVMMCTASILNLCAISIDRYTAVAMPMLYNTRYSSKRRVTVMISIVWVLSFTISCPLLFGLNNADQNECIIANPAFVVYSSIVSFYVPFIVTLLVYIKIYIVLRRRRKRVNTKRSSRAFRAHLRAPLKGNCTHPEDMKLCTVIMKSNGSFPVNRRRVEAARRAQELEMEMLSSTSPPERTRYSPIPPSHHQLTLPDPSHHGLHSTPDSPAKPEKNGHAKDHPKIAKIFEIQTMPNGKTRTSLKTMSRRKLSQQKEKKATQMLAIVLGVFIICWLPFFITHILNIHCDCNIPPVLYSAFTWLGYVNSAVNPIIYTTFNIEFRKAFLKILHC

For assay [18] the target is unchanged. The experiment in a line: Dopamine D2 receptor (DRD2) small molecule antagonists, cell-based qHTS assay (AID 1963595; active means well fitted inhibition curve with a large enough effect in the signal ratio in the repeat runs, with a control signal flat; the % refers to the signal ratio). An outline of the steps:
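DRD2-HEK293; 0.1 mM Ro20-1724; cpd 10 min RT; NKH477 200 nM + quinpirole 12 nM, 30 min RT; HTRF cAMP (cAMP-d2/anti-cAMP cryptate), 665/620 nm ratio after 1 h.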

Assay [19] is described as follows: p53 small molecule agonists, cell-based qHTS assay with human liver microsomes: qHTS cell viability counter screen (AID 1963579). Further: nearly all actives have a fitted effect of over 45% in size. Further: potency means the concentration at half of the fitted maximal effect. An outline of the steps:
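Cells carrying the p53 response-element beta-lactamase reporter are treated for 16 h at 37 C with test compounds in the presence of human liver microsomes and NADPH (both 0.5 mg/mL final); ATP-based CellTiter-Glo luminescence then reports viability.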

Assay [20] concerns the target Beta-2 adrenergic receptor (Homo sapiens) (UniProt P07550). As to the kind of experiment: Adrenergic beta2 receptor (ADRB2) small molecule agonists, cell-based qHTS assay (AID 1963593).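 Further: CHO cells stably overexpressing human ADRB2.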 The procedure, abridged: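 CHO cells stably over-expressing ADRB2 were plated overnight at 37C, then dosed with compounds plus a stimulation mix containing 100uM IBMX and 25uM Ro-20-1724 for 0.5hr at room temperature. cAMP was measured by HTRF competition, 1hr.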

Sequence of Gonadotropin-releasing hormone receptor (Homo sapiens) (P30968 whole entry, looked up): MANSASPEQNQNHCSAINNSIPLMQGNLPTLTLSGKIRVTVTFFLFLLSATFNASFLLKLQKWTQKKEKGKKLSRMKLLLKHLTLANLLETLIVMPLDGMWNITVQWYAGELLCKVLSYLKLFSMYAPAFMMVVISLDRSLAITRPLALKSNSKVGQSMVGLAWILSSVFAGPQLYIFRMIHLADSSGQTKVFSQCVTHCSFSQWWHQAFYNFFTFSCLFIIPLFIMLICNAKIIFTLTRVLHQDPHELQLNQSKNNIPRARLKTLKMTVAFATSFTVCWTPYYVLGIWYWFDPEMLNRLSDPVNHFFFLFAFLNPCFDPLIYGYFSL

For the compound `CNCC(O)c1ccc(O)cc1` (stereo not drawn), the Potency entry in assay [1], in assay [2], in [3], in assay [4], in assay [5] and in assay [6] was “inactive” each time. Also, the Potency entry in assay [7], in [8], in [9], in assay [10], in assay [11] and in assay [12] was “inactive” throughout. In addition, the Potency result in assay [13], in assay [14], in assay [15], in assay [16], in assay [17] and in assay [18] was “inactive” each time.
With `CN(C)C(=S)SSC(=S)N(C)C`, the Potency result in assay [1] was “inactive and 96.9 nM (active)”; in assay [11], “inactive and 27.5 µM (active)”. Also, the Potency result in assay [2], in [3], in [4], in [6], in assay [19] and in assay [8] was “inactive” throughout. In addition, the Potency entry in [10], in [13], in assay [16], in [17] and in assay [18] was “inactive” each time.
`N#CCCCl`: the Potency result in assay [1], in assay [2], in assay [3], in assay [4], in assay [5] and in assay [6] was “inactive” each time. In addition, the Potency entry in [19], in assay [7], in assay [8], in assay [9], in assay [10] and in assay [12] was “inactive” in each case. In addition, the Potency result in assay [13], in [14], in assay [15], in [20], in [17] and in [18] was “inactive” throughout.
Regarding `CCOP(=S)(OCC)O/N=C(\C#N)c1ccccc1`, the Potency result in [1], in [2], in assay [3], in assay [4], in assay [19] and in assay [7] was “inactive” in each case. In addition, the Potency result in assay [8], in [10], in assay [11], in assay [12], in assay [13] and in assay [14] was “inactive” throughout. For the same compound, the Potency result in assay [15], in assay [16], in [20], in [17] and in assay [18] was “inactive” throughout.
Take `CC(O)CN(CC(C)O)CC(C)O` (stereo not drawn): the Potency entry in [1], in assay [2], in assay [3], in assay [4], in assay [5] and in [6] was “inactive” each time. For the same compound, the Potency result in assay [19], in assay [7], in assay [8], in assay [9], in assay [10] and in assay [11] was “inactive” each time. For the same compound, the Potency entry in [12], in assay [13], in [14], in assay [15], in [16] and in [18] was “inactive” each time.
For `CCOC(=O)CP(=O)(OCC)OCC`, the Potency result in assay [1], in assay [2], in assay [3], in [4], in [5] and in assay [6] was “inactive” throughout. Further, the Potency entry in assay [19], in assay [7], in assay [8], in [10], in assay [11] and in [13] was “inactive” throughout. For the same compound, the Potency entry in assay [14], in assay [15], in assay [16], in [17] and in assay [18] was “inactive” in each case.
As to `CCCN(CCC)c1c([N+](=O)[O-])cc(C(C)C)cc1[N+](=O)[O-]`, the Potency in [1] is 9.48 µM (active) and 15.4 µM (active). The Potency entry in assay [2], in [3], in [4], in assay [5], in [19] and in assay [7] was “inactive” each time. Besides, the Potency result in [8], in assay [10], in assay [11], in assay [13], in assay [14] and in assay [15] was “inactive” throughout. Besides, the Potency entry in assay [16], in assay [20] and in assay [17] was “inactive” throughout.
As for `CN(N=O)C(N)=O`, the Potency entry in [1], in [2], in assay [3], in [4], in assay [6] and in assay [19] was “inactive” in each case. Moreover, the Potency entry in [7], in [8], in assay [9], in assay [10], in [11] and in [12] was “inactive” throughout. The Potency entry in assay [13], in [14], in assay [15], in assay [16], in assay [20] and in [17] was “inactive” each time.
In the case of `CCBr`, the Potency entry in assay [1], in assay [2], in assay [3], in assay [4], in assay [6] and in assay [19] was “inactive” each time. For the same compound, the Potency result in assay [8], in assay [9], in assay [10], in assay [11], in [12] and in assay [13] was “inactive” in each case. Besides, the Potency entry in assay [14], in assay [15], in [16], in [20] and in assay [18] was “inactive” each time.
Consider `Nc1ccc(Cc2ccc(N)cc2)cc1`, for which the Potency entry in assay [1], in [2], in assay [3], in assay [4], in assay [5] and in assay [7] was “inactive” each time. Also, the Potency entry in [8], in assay [9], in [14], in [15], in [17] and in [18] was “inactive” each time.
As to `COC(=O)c1cncn1C(C)c1ccccc1` (stereo not drawn), the Potency result in [1], in [2], in assay [4], in assay [5], in assay [6] and in [19] was “inactive” throughout. The Potency result in [7], in assay [8], in assay [9], in [10], in assay [11] and in [12] was “inactive” each time. In addition, the Potency entry in assay [13], in assay [15], in assay [16], in assay [20], in assay [17] and in assay [18] was “inactive” each time.
On to `Oc1cccc2cccnc12`, for which the Potency result in assay [2], in assay [3], in assay [4], in assay [8], in assay [14] and in assay [15] was “inactive” in each case. The Potency entry in assay [16], in [20], in [17] and in assay [18] was “inactive” throughout. The Potency entry in [19] was “inactive and 971 nM (active) and 913 nM (active)”.
